From the supplement of paper PMC10681739

What follows are sequences tested against RUNX1 (UniProt Q01196) (assay: TF binding intensity (PBM fluorescence), negative control probe (arbitrary fluorescence units); higher = stronger binding).
Description: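 gcPBM negative-control 36-bp genomic probes lacking TF binding sites. Each was incubated with recombinant human ETS1 or RUNX1 alone and detected by antibody fluorescence. Values are medians over replicate spots (4 spots for the ETS1-RUNX1 arrays, 3 for the ETS1-ETS1 array). The probes sit in constant array flanks that are not printed.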

RUNX1, sequence (Q01196 whole entry): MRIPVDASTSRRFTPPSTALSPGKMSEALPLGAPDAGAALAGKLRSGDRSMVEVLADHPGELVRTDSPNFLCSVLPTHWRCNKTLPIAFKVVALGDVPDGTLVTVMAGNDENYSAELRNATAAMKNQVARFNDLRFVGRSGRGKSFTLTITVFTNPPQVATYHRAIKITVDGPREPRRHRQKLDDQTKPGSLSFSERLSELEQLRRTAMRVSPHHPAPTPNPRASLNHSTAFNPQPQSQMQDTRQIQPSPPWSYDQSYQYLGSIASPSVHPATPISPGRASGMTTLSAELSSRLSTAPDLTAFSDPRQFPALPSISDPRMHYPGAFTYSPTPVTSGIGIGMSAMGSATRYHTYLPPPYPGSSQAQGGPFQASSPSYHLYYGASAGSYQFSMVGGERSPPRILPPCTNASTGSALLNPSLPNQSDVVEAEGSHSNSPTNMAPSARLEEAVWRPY

Going from “ACAGTTGCTCCGTCTCTTCCTGTGTCTGGCTTTATT (protein concentration 2 nM)” to “TCCCTGCTGGTCCTGGTTCCGGCACACCAGGCCCTC (protein concentration 2 nM)”, the TF binding intensity falls from 876 to 864.

Work on “GGTCCCAGGAGAGGGGTTCCGGGGTGAAAGAGTGAG (protein concentration 2 nM)” yielded a TF binding intensity of 1060.
